An excerpt weighted towards active compounds, which were near 11% of everything screened.
HP1b chromo inh: inhibitors of HP1-beta chromodomain binding to methylated histone tails | P83916 | AlphaScreen HP1-beta / biotin-H3K9me3 peptide binding | Potency, µM (titrated, usually from 114 µM), most hits filed as inhibitors | hit rate 0.56% among 390,000; note: nearly all actives have a fitted effect of over 70% in size
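Compound inhibition of the preformed complex between 50 nM HP1-beta and 50 nM biotinylated H3K9me3 peptide was read by AlphaScreen. Buffer was PBS pH 7.4 with 0.01% Tween-20. Incubations ran 30 min at room temperature, with 10 ug/mL donor/acceptor beads.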
BAZ2B inh: inhibitors of human BAZ2B bromodomain; Potency, µM (series often up to 114 µM), actives largely listed as inhibitors; AID 504333; AlphaScreen BAZ2B-H3K14Ac peptide displacement; Q9UIF8; hit rate 4.4% among 360,000; note: nearly all actives have a fitted effect of over 60% in size
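BAZ2B 50 nM plus b-H3(5-23)K14Ac 50 nM, PBS pH 7.4/0.01% Tween-20, 30 min RT; compound added (max 110 uM), 30 min RT; streptavidin donor/Ni-chelate acceptor beads 10 ug/mL final, 20 min dark; AlphaScreen read.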
L3MBTL1 inh: inhibitors of human L3MBTL1; Q9Y468; AlphaScreen L3MBTL1–H3K9me1 peptide binding; Potency, µM (top dose mostly 57.1 µM), actives largely listed as inhibitors; hit rate 0.66% among 230,000; AID 485360; note: nearly all actives have a fitted effect of over 60% in size
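First, the protein-peptide complex forms for 30 min at room temperature (L3MBTL1 50 nM, biotinylated H3K9me1 peptide 75 nM). Next, compounds are pin-transferred and incubated 30 min. Finally, AlphaScreen beads are added and read after 30 min.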
G9a block: inhibitors of human histone lysine methyltransferase G9a | G9a H3K9 monomethylation, AlphaScreen, 2 h | hit rate 8.8% among 350,000 | Potency, µM (doses to about 102 µM), actives largely listed as inhibitors | Q96KQ7 | AID 504332; note: nearly all actives have a fitted effect of over 75% in size
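Compounds were preincubated with 20 nM G9a for 15 min, after which biotinylated H3K9 peptide (500 nM) and SAM (20 uM) started a 2 h room-temperature reaction. Monomethylated product was quantified by antibody-based AlphaScreen chemiluminescence.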
JMJD2A Tudor inh: inhibitors of human JMJD2A Tudor domain. AlphaScreen JMJD2A-Tudor / H3K4me3 peptide binding. Potency, µM (top dose mostly 114 µM), usual class: inhibitors. O75164. hit rate 4.4% among 390,000; note: nearly all actives have a fitted effect of over 50% in size
Large screens that a line does not name were inactive; ! = not confirmed by another sample. Calls come from the whole dose curve; as a rule, active = well fitted inhibition curve with a large enough effect; inconclusive = small, poorly fitted or top-dose-only effect; inactive = no such curve, though single readings can be large or run the other way.

Cc1cc(O)c2c(c1)C(=O)c1cc(O)cc(O)c1C2=O	HP1b chromo inh inconclusive, G9a block 1.68µM, JMJD2A Tudor inh 44.7µM (no result: BAZ2B inh, L3MBTL1 inh)
CCCCCn1c(NC(=O)c2ccco2)c(C(=O)OCC)c2nc3ccccc3nc21	HP1b chromo inh inconclusive, G9a block 50.1µM, JMJD2A Tudor inh inconclusive
NNc1n[nH]c(=S)n1N	BAZ2B inh inconclusive, G9a block 25.1µM (no result: L3MBTL1 inh)
CN1CCN(c2ccc(NC(=O)Oc3ccccc3)cc2)CC1	G9a block 3.5µM (no result: L3MBTL1 inh)
C=CCN1C(=O)NC(=O)/C(=C/c2ccc(OC)c(CSc3ccccn3)c2)C1=O	G9a block 11µM, JMJD2A Tudor inh 79µM
CCn1cc(C(=O)NCCc2ccc(OC)c(OC)c2)c(=O)c2cc(S(=O)(=O)N(C)C3CCCCC3)ccc21	G9a block inconclusive (no result: BAZ2B inh, L3MBTL1 inh)
Cc1ccc(-c2cc(C(F)F)n3ncc(C(=O)N4CCc5ccccc5C4)c3n2)cc1	none
COc1ccc(OCC(=O)N2CCN(CC3CC4C=CC3C4)CC2)cc1 (stereo not given)	HP1b chromo inh inconclusive, BAZ2B inh 50µM, G9a block 18µM, JMJD2A Tudor inh 5.6µM
[Li+]	none (no result: HP1b chromo inh, BAZ2B inh, L3MBTL1 inh, JMJD2A Tudor inh)
NC1CCCCC1N=Cc1c(O)n(Cc2ccc(F)cc2)c(=O)[nH]c1=O (stereo not given)	BAZ2B inh inconclusive, G9a block 0.89µM
Cc1ccc(C2C(S(C)(=O)=O)=C(O)C(=O)N2c2ccccc2)cc1 (stereo not given) (tested in a mixture with another compound)	BAZ2B inh inconclusive, G9a block 71µM, JMJD2A Tudor inh inconclusive
CC1(C)C(=O)C=C[C@@]2(C)C1=C(O)C(=O)[C@@]1(C)C2CC[C@@]2(C)C(c3ccoc3)C[C@H]3O[C@@]321 (stereo not given in full)	none (no result: HP1b chromo inh, BAZ2B inh, L3MBTL1 inh, JMJD2A Tudor inh)
COc1ccccc1NC(=O)N(Cc1ccco1)C1CCN(C(C)=O)CC1	none (no result: L3MBTL1 inh)
COc1ccc(C(O)P(=O)(OCC(C)C)c2ccc(N(C)C)cc2)c(OC)c1 (stereo not given)	G9a block inconclusive (no result: L3MBTL1 inh)
O=C(Oc1ccccc1)N1CCC[C@@]2(CCN(C(c3ccccc3)c3ccccc3)C2)C1	none (no result: HP1b chromo inh, BAZ2B inh, L3MBTL1 inh, JMJD2A Tudor inh)
O=C1c2ccccc2C(=O)N1SC1CCCCC1	G9a block 2µM, JMJD2A Tudor inh inconclusive
COc1ccc(C2=NCC(=O)N(CC(=O)NCc3ccco3)c3sc4c(c32)CCCC4)cc1OC	G9a block 16µM
O=C(Cc1ccccc1)N1CCN(CC2CC3C=CC2C3)CC1 (stereo not given)	HP1b chromo inh 50µM, BAZ2B inh 32µM, G9a block inconclusive, JMJD2A Tudor inh 4.5µM
O=c1[nH]c2ccccc2n1C1CCN(CCCC(c2ccc(F)cc2)c2ccc(F)cc2)CC1	HP1b chromo inh inconclusive, BAZ2B inh inconclusive, JMJD2A Tudor inh 39.8µM
Nc1nc(N)c2nc(CNc3ccc(C(=O)NC(CCC(=O)O)C(=O)O)cc3)cnc2n1 (stereo not given)	G9a block 2.67µM! (no result: HP1b chromo inh, JMJD2A Tudor inh)
CNc1cc(Cl)c2nonc2c1[N+](=O)[O-]	G9a block 25.1µM
CCOc1ccc(C2CC(c3c(O)n(C)c(=O)n(C)c3=O)=NN2)cc1 (stereo not given)	BAZ2B inh inconclusive, G9a block inconclusive
O=C1NC(=O)C(Nc2ccc(Cl)c(Cl)c2)C(=O)N1	JMJD2A Tudor inh 31.6µM (no result: BAZ2B inh, L3MBTL1 inh, G9a block)
O=C1CC(N2CC=C(c3ccccc3)CC2)C(=O)N1c1ccc(F)cc1 (stereo not given)	G9a block 10µM, JMJD2A Tudor inh inconclusive
COc1cc([C@@H]2c3cc4c(cc3[C@@H](O)C3COC(=O)C32)OCO4)cc(OC)c1O (stereo not given in full)	none (no result: BAZ2B inh, L3MBTL1 inh, G9a block)
N#Cc1ccc(CN2CCC3(CC2)CCN(C(=O)Oc2ccccc2)CC3)cc1	none (no result: HP1b chromo inh, BAZ2B inh, L3MBTL1 inh, JMJD2A Tudor inh)
Cc1sc2c(c1C)C(c1cccs1)=NCC(=O)N2CC(=O)NCc1cccs1	none
Cn1c(O)c(C2=NNC(c3ccc(Cl)cc3)C2)c(=O)n(C)c1=O (stereo not given)	BAZ2B inh 44.7µM (no result: G9a block)
CC(C)N(Cc1nccn1C)C(=O)CCc1nnc(CCCc2ccccc2)o1	none (no result: G9a block)
CC1(O)C[C@]2(C)N(O)C3CCCC[C@@H]3N2O1 (stereo not given in full)	G9a block inconclusive
